Shown are actives, neighbours in structure and some others; about 2.2% of the full set was active somewhere.
PLCb3 inh: human PLC-beta3 inhibitors, primary screen, biochemical, fluorescence. 1-phosphatidylinositol 4,5-bisphosphate phosphodiesterase beta-3 (Homo sapiens), Q01970. Purified PLC-beta3, fluorogenic substrate. inhibition, % at 12.2 µM. hit rate 0.18% among 370,000. AID 720704, 2013; in the data active = inhibition above about 11%
Cardio protect: cardioprotection against H2O2-induced cell death, primary screen, uHTS, H9c2 cells, ATPLite luminescence; H9c2 cardiomyocytes, H2O2 injury protection, 2 h; protection from H2O2 cell death, % at 20 µM; hit rate 0.63% among 360,000; AID 588492, 2011;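 active = compounds giving at least 50% protection of heart cells from peroxide-induced death in the single-dose screen, raw or plate-pattern-corrected value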
FAS TE block: FAS thioesterase domain inhibitors, primary screen, biochemical, fluorescence intensity, uHTS; Fatty acid synthase (Homo sapiens), P49327; recombinant FAS-TE, OMFH fluorogenic substrate, fluorescence endpoint; inhibition, % at 15 µM; hit rate 0.67% among 360,000;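 active = compounds whose normalised, plate-corrected inhibition of enzyme fluorescence in the single-dose primary screen is 50% or more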
PLCg1 inh: PLC-gamma1 enzyme inhibitors, primary screen, biochemical, fluorescence, purified enzyme. 1-phosphatidylinositol 4,5-bisphosphate phosphodiesterase gamma-1 (Homo sapiens), P19174. fluorogenic substrate. inhibition, % at 12.2 µM. hit rate 0.84% among 370,000. AID 720700, 2013
PLCgamma1 ctr: PLC-gamma1 enzyme inhibitors, counter-screen for PLC-beta3 inhibitor project, biochemical, fluorescence; AID 743258, 2014; shares compounds with PLCg1 inh; hit rate 3.1% among 3,300; purified PLC-gamma1, fluorogenic substrate; inhibition, % at 12.3 µM
PLCbeta3 conf: PLC-beta3 inhibitor confirmation, biochemical, fluorescence, purified enzyme; shares compounds with PLCg1 inh; fluorogenic substrate fluorescence; inhibition, % at 12.3 µM; hit rate 1% among 3,300; in the data active = inhibition above about 11%
Of the large screens only hits and unclear results are named; the others gave an inactive call (follow-up assays come after a bar, where shown). Rule as the data show it, unless noted: active = inhibition above about 9.5%; inactive = the rest.

COc1ccc(CC2(CO)CCN(Cc3nc(C(C)C)cs3)CC2)cc1	PLCg1 inh 13 | PLCgamma1 ctr inactive | PLCbeta3 conf inactive
CN1C(=O)C(C)(C)c2cc(S(=O)(=O)N3CCCC(C(=O)NCc4ccc(Cl)cc4)C3)ccc21 (stereo unspecified)	none
COc1ccc(-n2c(SCC(=O)Nc3ccc(S(=O)(=O)Nc4nccs4)cc3)nnc2-c2ccco2)cc1	none (no result: Cardio protect, FAS TE block)
O=[N+]([O-])c1c(Nc2ccccc2O)ccc2nonc12	none
Cc1cc(C)nc(NCC(O)CNc2ccccc2C)n1 (stereo unspecified)	none
O=C(O)C12CC3CC(C1)CC(n1ncc(NCc4ccco4)c(Cl)c1=O)(C3)C2	none
CC(C)C[C@@H]1COc2cc(N3CCSCC3)ccc2S(=O)(=O)N1C	none (no result: Cardio protect, FAS TE block)
O=C(NCc1ccccc1)C1COc2ccccc2O1 (stereo unspecified)	PLCg1 inh 9.8 | PLCgamma1 ctr inactive | PLCbeta3 conf inactive
O=C1C(Nc2ccc(O)cc2)=C/C(=N/S(=O)(=O)c2cccs2)c2ccccc21	PLCg1 inh 20 | PLCgamma1 ctr 29 | PLCbeta3 conf 11
CC1(C)NC(=O)N(CC(=O)OCC(=O)Nc2c(Br)cc([N+](=O)[O-])cc2Br)C1=O	none
COc1cccc(N=Nc2c(N)[nH][nH]c2=O)c1	none
COc1ccc(CC(NC(C)=O)C(=O)NC2CCN(C(=O)Nc3ccccc3C)CC2)cc1OC (stereo unspecified)	PLCg1 inh 11 | PLCgamma1 ctr inactive | PLCbeta3 conf inactive
CCN=C1NC(c2cccc(F)c2)C(C(=O)OC)=C(C)N1Cc1ccccc1C(F)(F)F (stereo unspecified)	none (no result: Cardio protect, FAS TE block)
CC(C)(C)c1ccc(/C=N/OCC(=O)NCc2ccc(F)cc2)cc1	PLCg1 inh 13 | PLCgamma1 ctr inactive | PLCbeta3 conf inactive
Cc1ccc(C(NC(=O)N2CC(C)OC(C)C2)C(Cl)Cl)cc1F (stereo unspecified)	PLCb3 inh 13 | PLCgamma1 ctr inactive | PLCbeta3 conf inactive
CC1(C(=O)NS(=O)(=O)c2cccs2)CCN1C(=O)c1cccc(F)c1 (stereo unspecified)	PLCb3 inh 13.8 | PLCgamma1 ctr inactive | PLCbeta3 conf inactive
COc1ccc(C(C)=O)cc1CSC(=S)N1CCSCC1	none (no result: Cardio protect, FAS TE block)
Oc1ccc(-c2csc(Nc3ccc4c(c3)OCO4)n2)c(O)c1	none
COc1ccc(C(=O)N/N=C/c2ccccc2OC(=O)c2ccccc2)cc1	none
O=C(c1cc(-c2ccccc2)nn1-c1ccccc1)N1CCN(S(=O)(=O)c2cccc(F)c2)CC1	PLCg1 inh 9.9 | PLCgamma1 ctr inactive | PLCbeta3 conf inactive
CCOc1ccc2nc(SCC(=O)NCc3ccc4c(c3)OCO4)[nH]c2c1	PLCg1 inh 13.2 | PLCgamma1 ctr inactive | PLCbeta3 conf inactive
COc1ccc(Cl)cc1NC(=O)c1cccc([N+](=O)[O-])c1O	PLCg1 inh 10.0 | PLCgamma1 ctr inactive | PLCbeta3 conf inactive
O=S1(=O)C=CCN1Cc1cn(Cc2ccc(Cl)cc2)nn1	none (no result: Cardio protect, FAS TE block)
CSCCC(NC(=O)OCc1ccccc1)C(=O)NCc1cccnc1 (stereo unspecified)	PLCg1 inh 9.8 | PLCgamma1 ctr inactive | PLCbeta3 conf inactive
CSc1nc2c(c(C(F)(F)F)n1)CC(C)CC2 (stereo unspecified)	PLCg1 inh 9.6 | PLCgamma1 ctr inactive | PLCbeta3 conf inactive
CCCCCCCCN1C(=O)[C@@H](CC(=O)NCCc2ccccc2OC)C[C@@]2(C(=O)OC)C1=C[C@H](C1CCCC1)O[C@@H]2C	none (no result: Cardio protect, FAS TE block)
CCCCn1c(N)c(N(CC)C(=O)c2ccccc2F)c(=O)[nH]c1=O	PLCg1 inh 12 | PLCgamma1 ctr inactive | PLCbeta3 conf inactive
O=C(NC1CCCCC1)C(c1ccccc1F)n1c(=O)c(-c2cc3ccccc3[nH]2)nc2ccccc21 (stereo unspecified)	none (no result: Cardio protect, FAS TE block)
Cc1ccc(-c2nn(CC(=O)N3CCOCC3)c(=O)c3ccccc23)cc1S(=O)(=O)N(C)C	PLCg1 inh 10 | PLCgamma1 ctr inactive | PLCbeta3 conf inactive
CC(SC(=S)N1CCOCC1)C(=O)O (stereo unspecified)	PLCg1 inh 12 | PLCgamma1 ctr inactive | PLCbeta3 conf inactive
O=C(CC(=O)N/N=C\c1ccccc1)NCCc1ccccc1	none
Cc1cccc(OCCSc2nc(N)cc(N)n2)c1	none
CC12CCC(C(=O)Nc3ccc(SC(F)F)cc3)(CC1=O)C2(C)C (stereo unspecified)	PLCg1 inh 9.8 | PLCgamma1 ctr inactive | PLCbeta3 conf inactive
Cc1ccccc1NC(=S)NCCC(c1ccccc1)c1ccccc1	PLCg1 inh 10.2 | PLCgamma1 ctr inactive | PLCbeta3 conf inactive
O=C(/C=C/Nc1ccc(F)cc1F)c1ccc(Br)cc1	PLCg1 inh 12 | PLCgamma1 ctr inactive | PLCbeta3 conf inactive
O=C1NC(=S)S/C1=C\c1ccc(SCc2ccco2)o1	none (no result: PLCb3 inh, PLCg1 inh)
CCOc1ccccc1N(CC(=O)NCCOC)C(=O)CCC(=O)Nc1ccccn1	none
O=C1CC(c2ccccc2)Sc2ccccc2N1 (stereo unspecified)	PLCg1 inh 10 | PLCgamma1 ctr inactive | PLCbeta3 conf inactive
COc1ccccc1NC(=O)c1c([N+](=O)[O-])c(C(C)(C)C)nn1C	PLCg1 inh 11.9 | PLCgamma1 ctr inactive | PLCbeta3 conf inactive
CCN(CC)S(=O)(=O)c1ccc(N2CCOCC2)c(NS(=O)(=O)c2cc(C(C)(C)C)ccc2C)c1	PLCg1 inh 11.6 | PLCgamma1 ctr inactive | PLCbeta3 conf inactive
Cc1sc2ncn(CC(=O)NCCN3CCOCC3)c(=O)c2c1S(=O)(=O)N1CCC(C)CC1	PLCg1 inh 11.2 | PLCgamma1 ctr inactive | PLCbeta3 conf inactive
COc1cc(NC(=O)Nc2cccc3cccnc23)cc(OC)c1OC	PLCg1 inh 15 | PLCgamma1 ctr inactive | PLCbeta3 conf inactive
NC(CCc1ccccc1)c1csc(NC(=O)Nc2ccccc2Oc2ccccc2)n1 (stereo unspecified)	PLCg1 inh 16 | PLCgamma1 ctr inactive | PLCbeta3 conf inactive
O=C(O)c1ccc(NC2=C/C(=N/S(=O)(=O)c3ccccc3)c3ccccc3C2=O)cc1	PLCg1 inh 11 | PLCgamma1 ctr 18 | PLCbeta3 conf inactive
O=c1[nH]c2ccccc2nc1-c1cccs1	none
COc1cccc(C=NNc2nc3ccccc3s2)c1OC	none
CN(Cc1ccccc1)C(=O)COC(=O)COc1ccc(C#N)cc1	PLCg1 inh 9.8 | PLCgamma1 ctr inactive | PLCbeta3 conf inactive
CCN(CC)S(=O)(=O)c1ccc(N2CCOCC2)c(NC(=O)c2cccc3c(=O)c(C)c(-c4ccccc4)oc23)c1	none
COc1ccc(CNCC(O)(c2ccc(Cl)cc2)c2ccc(Cl)cc2)cc1OC	PLCg1 inh 9.8 | PLCgamma1 ctr inactive | PLCbeta3 conf inactive

Screening data as filed in PubChem BioAssay.
